According to PubChem BioAssay AID492956 (The Scripps Research Institute Molecular Screening Center, 2010):
Among all 340,000 compounds or so, about 3,300 (0.97%) were called active. What follows is part of a selection rich in actives, with near analogues and random picks from the rest. A number with no mark means an inactive call.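 How the source made its calls: active means inhibition above the mean over all tested compounds plus 3 SD (cut at about 30% in these data); inactive means the rest.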

Target: Platelet-activating factor acetylhydrolase 2, cytoplasmic (Homo sapiens) (UniProt Q99487)
Test: PAFAH2 enzyme inhibitors, primary screen, biochemical, fluorescence polarization, human (AID 492956);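 further: inhibitors block probe labeling of enzyme so polarization drops; 0% = enzyme with DMSO and 100% = wells lacking PAFAH2 protein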
Settings: recombinant PAFAH2, FP-rhodamine activity probe, at 3.39 µM, hits give high values

| Structure (SMILES) | inhibition |
| --- | --- |
| CC(=O)c1cccc(OCC(=O)OCC(=O)Nc2cc(S(=O)(=O)N3CCCCC3)ccc2C)c1 | 1.56% |
| S=C(NCc1ccco1)NCc1ccccc1Cl | 2.25% |
| Cc1cc(NS(=O)(=O)c2ccc(NC(=S)NC(=O)c3ccc(F)cc3Cl)cc2)no1 | 3.92% |
| COc1ccc(C(=O)C2CCCN(C(=O)c3cnsn3)C2)c(C)c1 (centres undefined) | -5.08% |
| Cc1ccc(C(=O)NCC(=O)OCC(=O)NC2CCCCCCC2)cc1 | -6.95% |
| O=C(COC(=O)c1ccc2c(c1)OCCO2)NCc1ccccc1Cl | 85.4% (active) |
| OC(CN1C2=NCCCN2c2ccccc21)c1ccc(Br)cc1 (centres undefined) | 9.07% |
| CC(C)(C)c1csc(NC2=NS(=O)(=O)c3ccccc32)n1 | 36.9% (active) |
| CC(C)(C)NC(=O)c1cccc(NC(=O)Cc2ccc(Br)cc2)c1 | -0.14% |
| CCN(CC)c1ccc(NC(=O)CCc2nnc3ccc(N4CCCCC4)nn23)c(C)c1 | 1.19% |
| Cc1ccsc1C(=O)OCC(=O)Nc1cccc(F)c1 | 90.7% (active) |
| Cc1cc(C(=O)COC(=O)C2CC2)c(C)n1-c1ccc(F)cc1 | 44.5% (active) |
| O=C(COC(=O)/C(=C/c1cccs1)c1cccs1)NCc1ccccc1Cl | 9.84% |
| CCCC1OC23CCCCC2C(C#N)(C#N)C1(C#N)C(=N)O3 (centres undefined) | 35.4% (active) |
| O=C(O)CC(c1ccccc1F)N1Cc2ccccc2C1=O (centres undefined) | 3.09% |
| Cc1ccc(S(=O)(=O)N(C)CC(=O)OCC(=O)Nc2ccccc2)cc1 | 0.35% |
| CCOc1c(OC)cccc1C(=O)NCC1(c2ccccc2)CCCC1 | -1.33% |
| S=c1[nH]nc(/C=C/c2ccccc2)o1 | -11.5% |
| COc1ccc(CN2CC[C@H]3C=CC[C@@H](C(=O)N4CCOCC4)[C@H]3C2=O)cc1OC | -0.91% |
| O=C(NCc1ccccc1Cl)c1csc2c1CCCCC2 | 3.83% |
| C#CC(C)(C)NC(=O)c1cnc(-c2ccccc2)nc1-c1ccccc1 | -1.01% |
| COc1ccc(S(=O)(=O)N2CCOCC2)cc1NC(=O)CSc1ncnc2ccccc12 | 0.39% |
| CCO[C@@H]1OC(C(=O)NCc2nc3ccccc3[nH]2)=C[C@H](C2CCCCC2)[C@H]1CCCO | -12.7% |

| Structure (SMILES) | inhibition |
| --- | --- |
| CSc1ccc(-c2c(C#N)c(N)nc3c2c(C)nn3-c2ccccc2)cc1 | -18.9% |
| NC[C@H](Cc1ccccc1)NCCc1cc(C(F)(F)F)cc(C(F)(F)F)c1 | -1.16% |
| CCc1ccc2oc(-c3ccc(N)cc3)nc2c1 | 8.24% |
| CN(C)S(=O)(=O)c1cccc(NC(=O)COC(=O)c2cc(=O)[nH]c(=O)[nH]2)c1 | 0.25% |
| COc1cccc(NC(=O)COC(=O)c2ccc3ccccc3n2)c1 | -5.69% |
| CCOc1cc(-c2conc2N)cc(OCC)c1OCC | -0.29% |
| CNN/C(N=Cc1ccc([N+](=O)[O-])s1)=N\S(=O)(=O)c1cc(C)c(Cl)cc1SCc1ccccc1 | 5.01% |
| CC(=O)Nc1ccc(NC(=O)COC(=O)c2ccccc2C(=O)c2ccccc2)cc1 | 32.1% (active) |
| Cc1ccc(/C=C/C(=O)OCC(=O)NCc2ccc(Cl)cc2)o1 | 53% (active) |
| COc1cc(/C=C/C(=O)OCC(=O)NC2CC2)cc(OC)c1OC | 9.4% |
| CCCCCNC(=O)C1c2ccccc2Oc2ccccc21 | -0.79% |
| CC(OC(=O)CNC(=O)c1ccco1)C(=O)Nc1ccc(Cl)cn1 (centres undefined) | -0.78% |
| O=C(OCC(=O)N1CCN(C(=O)c2ccco2)CC1)c1ccccc1Cc1ccccc1 | 10.9% |
| O=C(NNC(=O)c1ccccc1O)c1ccccc1O | 39% (active) |
| CC(C)CNC(=O)COC(=O)/C=C/c1ccco1 | 69% (active) |
| Cc1cnc(NC(=O)CSc2c(Cl)cccc2Cl)s1 | 38.4% (active) |
| CC1CCc2c(c3ccccc3[nH]c2=O)O1 (centres undefined) | -0.64% |
| NC(=O)COc1ccccc1C(=O)NC12CC3CC(CC(C3)C1)C2 | 6.96% |
| O=C(COC(=O)c1c(Cl)cccc1Cl)Nc1cccc(S(=O)(=O)NC2=NCCCCC2)c1 | 8.12% |
| C/C(=N/Nc1nc(-c2ccccc2)c(CC(=O)O)s1)c1ccccc1 | 0.51% |
| CC(C)(C)OC(=O)C[C@@H]1C/C=C\C[C@H](CC(=O)N[C@@H](CO)Cc2ccccc2)C(=O)N[C@H](Cc2ccccc2)COC1=O | -5.38% |
| CN(C)c1ccc2c(=O)[nH][nH]c(=O)c2c1 | 0.81% |
| O=C1c2ccccc2NC(c2ccc(-c3cccc(Cl)c3)o2)N1O (centres undefined) | -3.11% |

| Structure (SMILES) | inhibition |
| --- | --- |
| Clc1ccccc1CSc1nnc(-c2ccco2)c(-c2ccco2)n1 | 62.2% (active) |
| O=C(N/N=C/c1cc([N+](=O)[O-])ccc1O)/C(=C\c1cccs1)NC(=O)c1ccccc1 | -3.54% |
| O=C(OCc1cn(-c2ccc(Cl)c(Cl)c2)nn1)c1ccccc1Cl | 44.2% (active) |
| O=C(COC(=O)c1ccc(F)cc1)NCCCc1ccccc1 | 21.2% |
| O=C(NCN1CCN(CCO)CC1)c1cnccn1 | -3.5% |
| O=C(CSc1n[nH]c(-c2cccnc2)n1)Nc1ccc(Cl)cc1 | -7.75% |
| O=C(NC1CCCC1)C1CC(=O)N(c2ccc(F)cc2)C1 (centres undefined) | 5.88% |
| NS(=O)(=O)c1ccc(NS(=O)(=O)/C=C/c2ccccc2)cc1 | 4.92% |
| CCOc1ccccc1NC(=O)C1CCCN(C(=O)Nc2ccccc2)C1 (centres undefined) | 8.64% |
| COc1ccc(/C=C/C(=O)OCC(=O)Nc2cccc(Oc3ccccc3)c2)c(OC)c1 | 44.5% (active) |
| O=C(COC(=O)c1ccccc1Cl)NC1CCCCCCC1 | 68.9% (active) |
| N/C(Cc1ccc([N+](=O)[O-])cc1)=N\OC(=O)C1CCCCC1 | 18.1% |
| COc1ccc(O)c(C(=O)c2cnc3onc(C(C)C)c3c2)c1 | -6.85% |
| CC1CC(C)CN(C(=O)COC(=O)c2ccc3ncsc3c2)C1 (centres undefined) | 9.71% |
| CC(=O)Nc1ccc(NC(=O)C(C)OC(=O)c2ccccc2C(=O)c2ccc(Cl)c([N+](=O)[O-])c2)cc1 (centres undefined) | -5.1% |
| CC(=O)NC(CC(=O)Nc1nccs1)c1ccccc1 (centres undefined) | 0.3% |
| COc1ccc(C(=O)OCC(=O)Nc2cccc(C(C)=O)c2)cc1OC | 81.3% (active) |
| Cc1ccc(NC(=O)C(=O)NCC2CCN(C(=O)c3cccc([N+](=O)[O-])c3)CC2)cc1 | 3.36% |
| CN(C(=O)c1c(Cl)cnn1C)C12CC3CC(CC(C3)C1)C2 | 1.24% |
| CC(C)NS(=O)(=O)c1ccc(OCC(=O)NC2CCCCCC2)cc1 | 5.5% |
| O=C(O)C(c1ccccc1)N1C(=O)/C(=C\c2ccc(-c3cccc(Cl)c3)o2)SC1=S (centres undefined) | 40.3% (active) |
| CC(=O)Nc1ccc(NC(=O)COc2ccc(-c3ccccc3)cc2)cc1 | -5.15% |
| CCCCN1C(=O)CCC(C(=O)O)C1c1ccc(OC)cc1 (centres undefined) | -2.61% |

| Structure (SMILES) | inhibition |
| --- | --- |
| O=S(=O)(NCc1ccccc1Br)c1ccccc1Br | 3.56% |
| COc1ccccc1-n1ccnc(SCC(=O)NC2CCCCC2)c1=O | -2.23% |
| O=C(COC(=O)c1ccc([N+](=O)[O-])o1)NC12CC3CC(CC(C3)C1)C2 | 59.8% (active) |
| Cc1cc(C)cc(NC(=O)CCN2C(=O)c3ccccc3C2=O)c1 | -14% |
| NC(=O)CSC1=Nc2ccccc2C2=NC(CCC(=O)NCc3ccc(F)cc3)C(=O)N12 (centres undefined) | 1.37% |
| Cc1cc(-n2cnc(-c3cn(C)nc3C)n2)no1 | 2.99% |
| CC(NC(=O)COC(=O)c1ccc2c(c1)OCO2)c1ccccc1 (centres undefined) | 55% (active) |
| O=C(CNS(=O)(=O)c1ccccc1)NCC(=O)OCc1ccccc1F | 10.3% |
| Cc1noc(/C=C/c2ccco2)c1S(=O)(=O)N1CCC(C(=O)N2CCc3ccccc32)CC1 | -7.75% |
| CCN(CC)CCCC(C)n1c2nc(=O)[nH]c(=O)c-2nc2cc(Cl)ccc21 (centres undefined) | 38.8% (active) |
| CCOc1ccc(S(=O)(=O)N2CCCCC2)cc1NC(=O)CN1CCCC1c1cccs1 (centres undefined) | -0.88% |
| Cc1cc(OCC(=O)NCC(O)c2ccccc2)c2c(C)c(C)c(=O)oc2c1 (centres undefined) | 0.4% |
| O=C(CCC(=O)c1cccs1)NC1CCCCCC1 | 8.2% |
| Cc1ccc(NC(=O)C2CCCN2C(=O)OCc2ccccc2)cc1C (centres undefined) | -10.9% |
| O=C(NCc1ccc(F)cc1)C(c1ccccc1)N(C(=O)c1csnn1)C1CC1 (centres undefined) | 2.95% |
| Cc1ccc(-n2c(C)cc(C(=O)CN3C(=O)C(=O)N(C4CCCC4)C3=O)c2C)cc1 | 4.94% |
| COc1ccc(NC(=O)ON=C2c3ccccc3-c3ccccc32)cc1 | -4.24% |
| O=C(O)Cc1csc(NC(=O)CSc2nnnn2-c2ccc(O)cc2)n1 | 1.29% |
| CCc1cccc(C)c1NC(=O)COC(=O)Cc1ccsc1 | 7.53% |
| Cc1[nH]c(C)c(S(=O)(=O)N2CCN(c3cccc(C(F)(F)F)c3)CC2)c1C(=O)N1CCCCC1 | 8.89% |
